PubChem BioAssay (NCI)
Compounds without any hit were thinned out: in the full panel of roughly 79,000, 15% have a hit. Active and inactive are the calls of the source. No stated cut-off is given here; in the data, active means growth inhibition above about 70%; inactive means the rest.

Assays:
[1] = NCI Yeast Anticancer Drug Screen. Data for the rad50 strain (AID 155);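 further: 0% = growth of vehicle-only cultures of the same strain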; details: S. cerevisiae rad50 strain growth inhibition; at 50.0 µM; hits give high values
In short: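 Readout: growth inhibition relative to vehicle-treated cultures. Compound exposure was carried out in a genetically defined yeast strain deficient in DNA damage repair.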

[2] = NCI Yeast Anticancer Drug Screen. Data for the mec2-1 strain (AID 157); details: S. cerevisiae mec2-1 strain, at 50.0 µM, hits give high values
In short: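 Growth inhibition is read against vehicle-treated controls after compound exposure of the mec2-1 yeast strain, which is defective in DNA damage repair or cell cycle control.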

[3] = NCI Yeast Anticancer Drug Screen. Data for the sgs1 mgt1 strain (AID 161);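 further: 0% = growth of cultures given vehicle only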; details: S. cerevisiae sgs1 mgt1 strain, at 50.0 µM, hits give high values
In short: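 Yeast cells carrying a defined DNA-repair defect were exposed to test compounds. Growth inhibition was measured relative to vehicle-treated controls.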

[4] = NCI Yeast Anticancer Drug Screen. Data for the cln2 rad14 strain (AID 165);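 further: 0% = growth equal to vehicle treated cultures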; details: S. cerevisiae cln2 rad14 strain, at 50.0 µM, hits give high values
In short: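 Growth inhibition, relative to vehicle-treated controls, is the read-out. The test organism is a yeast strain with defined genetic alterations, cln2 rad14.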

[5] = NCI Yeast Anticancer Drug Screen. Data for the bub3 strain (AID 167); details: S. cerevisiae bub3 mutant strain, at 50.0 µM, hits give high values
In short: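 Readout: yeast growth inhibition, expressed relative to vehicle-only wells. The test organism is a mutant strain from a panel with lesions in DNA repair or checkpoint genes.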

[6] = NCI Yeast Anticancer Drug Screen. Data for the mlh1 rad18 strain (AID 175); details: S. cerevisiae mlh1 rad18 strain growth inhibition; at 50.0 µM; hits give high values
In short: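 Cells of a genetically altered yeast strain, deficient in DNA damage repair, were treated with compound. Their growth was then compared with that of vehicle-treated cultures to give inhibition.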

SMILES	growth inhibition [1]	growth inhibition [2]	growth inhibition [3]	growth inhibition [4]	growth inhibition [5]	growth inhibition [6]
CN(CC(C)(C)C=O)C(=O)c1ccccc1	8.05% (inactive)	-5.45% (inactive)	-10% (inactive)	-8.3% (inactive)	-19.1% (inactive)	-1% (inactive)
C/C(CC(=O)Nc1ccc(Cl)cc1)=N\NC(=O)C[n+]1ccccc1	1.35% (inactive)	-17.6% (inactive)	11.2% (inactive)	16.6% (inactive)	-12.5% (inactive)	-8.6% (inactive)
CC(C)Nc1ncnc2c1cnn2-c1ccccc1	-5.9% (inactive)	-17.1% (inactive)	0.65% (inactive)	-57.7% (inactive)	13.5% (inactive)	-11.3% (inactive)
CS(=O)(=O)OCCn1cnc2nc(NC(=O)c3ccccc3)[nH]c(=O)c21	-13.1% (inactive)	-20.6% (inactive)	-12.7% (inactive)	0.55% (inactive)	-19.2% (inactive)	-24.6% (inactive)
CC(C)=CCN1c2ccccc2NC(=O)CC1C (stereo unspecified)	-24.1% (inactive)	-66.7% (inactive)	-6.55% (inactive)	4.5% (inactive)	-10.9% (inactive)	-14.9% (inactive)
CCCCCCCCCCC1SCC(=O)N1c1nncs1 (stereo unspecified)	13.2% (inactive)	0.75% (inactive)	16.6% (inactive)	10.2% (inactive)	4.2% (inactive)	4.25% (inactive)
COc1cccc(C2c3cc4c(cc3OC(NNC(N)=O)C2C)OCO4)c1O (stereo unspecified)	-12.8% (inactive)	-8.6% (inactive)	2.55% (inactive)	9.9% (inactive)	-2.75% (inactive)	-7.35% (inactive)
O=C(C[n+]1ccccc1-c1ccccn1)c1ccc(-c2ccccc2)cc1	7.9% (inactive)	10.7% (inactive)	22.4% (inactive)	-14.7% (inactive)	1% (inactive)	34.6% (inactive)
CCCCCCC(c1c(O)cc(C)[nH]c1=O)c1c(O)cc(C)[nH]c1=O	-6.55% (inactive)	-8.5% (inactive)	9.55% (inactive)	-8.4% (inactive)	-12.8% (inactive)	-11.9% (inactive)
CCOP(=O)(OCC)C(C(=O)OC)C(=O)C(=O)Nc1c(C)cc(Br)cc1C (stereo unspecified)	-42.1% (inactive)	-17.2% (inactive)	-23.9% (inactive)	-1.8% (inactive)	-3.85% (inactive)	-17.6% (inactive)
O=CN(C1CCCCC1)C1CCCCC1	14.6% (inactive)	15.6% (inactive)	11% (inactive)	8.8% (inactive)	1.5% (inactive)	0% (inactive)
NC(=S)N/N=C/c1ccc(OC(=O)Cc2ccccc2)cn1	19.7% (inactive)	-6.6% (inactive)	10.1% (inactive)	7.1% (inactive)	4.55% (inactive)	16.4% (inactive)
CCN(CC)c1ccc(CO)cc1	7.65% (inactive)	4.8% (inactive)	-22.8% (inactive)	-9.85% (inactive)	-1.05% (inactive)	-13.2% (inactive)
Cc1cccc(-c2nnc3s/c(=C\c4ccc(N(C)C)cc4)c(=O)n23)c1	-3.05% (inactive)	8.15% (inactive)	13.4% (inactive)	13.8% (inactive)	13.5% (inactive)	16.4% (inactive)
O=C(/C=C/c1cccc2ccccc12)c1ccccc1Cl	52.9% (inactive)	-9.25% (inactive)	7.65% (inactive)	16.9% (inactive)	-6.65% (inactive)	35.2% (inactive)
C/C(=N\NC(=S)NC(C)C)c1nc2ncccc2[nH]1	-14.5% (inactive)	-17.6% (inactive)	-56.6% (inactive)	-28.8% (inactive)	17.5% (inactive)	-25.8% (inactive)
N=C1N=Nc2nc(C(C(=O)c3cccc(O)c3)c3nc4n(c3O)C(=N)N=N4)c(O)n21 (stereo unspecified)	18.8% (inactive)	23.9% (inactive)	-8.9% (inactive)	10.4% (inactive)	-2.75% (inactive)	28.6% (inactive)
Cc1ccc(S(=O)(=O)[N-]C2C(=O)c3ccccc3C(=O)C2[n+]2cccc(C(N)=O)c2)cc1 (stereo unspecified)	-1.75% (inactive)	2% (inactive)	9.5% (inactive)	4.55% (inactive)	8.8% (inactive)	-38.8% (inactive)

SMILES	growth inhibition [1]	growth inhibition [2]	growth inhibition [3]	growth inhibition [4]	growth inhibition [5]	growth inhibition [6]
C/C(N=NS(=O)(=O)c1ccc(C)cc1)=C1\C=CC=CN1O	-15.9% (inactive)	-14.7% (inactive)	-6.9% (inactive)	-1% (inactive)	-2.85% (inactive)	-11.9% (inactive)
COc1cc(-c2cc(-c3cc([N+](=O)[O-])c(/C=N/NC(=O)c4ccncc4)o3)ccc2OC)ccc1C	17.5% (inactive)	8.2% (inactive)	-8.1% (inactive)	26.9% (inactive)	11.2% (inactive)	8.3% (inactive)
NC(=O)C1CCc2ccccc2C1 (stereo unspecified)	0.7% (inactive)	-15.1% (inactive)	2.6% (inactive)	3% (inactive)	-5.15% (inactive)	-9.45% (inactive)
Cc1cc(N(CCC#N)CCC#N)ccc1/C=C1\N=C(c2cc([N+](=O)[O-])ccc2Cl)N(c2cccc(Cl)c2)C1=O	-19.4% (inactive)	-20.2% (inactive)	-23.9% (inactive)	-7.6% (inactive)	-6.05% (inactive)	-29.2% (inactive)
O=C1OC(=O)C2C3C=CC(C4C=C(C5CC5)C43)C12 (stereo unspecified)	9.8% (inactive)	-4.05% (inactive)	-4.1% (inactive)	-22.9% (inactive)	-5.5% (inactive)	5.2% (inactive)
CCOC(=O)c1cnc(NCCCCCCNc2ncc(C(=O)OCC)c(=O)[nH]2)[nH]c1=O	29.7% (inactive)	-1.5% (inactive)	-3.65% (inactive)	-6.8% (inactive)	-3.1% (inactive)	21.7% (inactive)
CN(C)C(=O)Nc1ccc(C#N)cc1	10.1% (inactive)	2.3% (inactive)	-13.3% (inactive)	-25.1% (inactive)	-5.15% (inactive)	-8.2% (inactive)
CCCCCC(=O)OCC(CC)CC	-8.05% (inactive)	-6.55% (inactive)	-13.3% (inactive)	-29.6% (inactive)	-1.05% (inactive)	5.35% (inactive)
OC1CC2CCCCC2CC1C1CCCCC1 (stereo unspecified)	4.15% (inactive)	-11.2% (inactive)	-7.25% (inactive)	-25.6% (inactive)	-23.7% (inactive)	0.85% (inactive)
COC(=O)N/N=C/c1cccc(C)n1	-5.55% (inactive)	2.05% (inactive)	-4.55% (inactive)	0.7% (inactive)	-5.25% (inactive)	-11.6% (inactive)
CC(C)CN(CC(=O)NC(=O)c1ccccc1)CC(C)C	-2.1% (inactive)	-10.1% (inactive)	-12.2% (inactive)	-37.9% (inactive)	-4% (inactive)	-3.8% (inactive)
CC(Cl)(CCC(Cl)C(C)(C)Cl)C(=O)CBr (stereo unspecified)	89% (active)	92.7% (active)	92.8% (active)	91.3% (active)	92.3% (active)	93.2% (active)
O=[N+]([O-])c1ncc(N(CCO)CCO)s1	19.2% (inactive)	-22.6% (inactive)	17.6% (inactive)	3.65% (inactive)	-18.2% (inactive)	-22.3% (inactive)
O=C(Cc1ccccn1)c1cccnc1	-1.15% (inactive)	-9.7% (inactive)	-4.75% (inactive)	-27.2% (inactive)	-17% (inactive)	-4.25% (inactive)
COc1ccc(C(=O)c2ccccc2)c(O)c1OC	-12.9% (inactive)	-5.95% (inactive)	-2.35% (inactive)	-0.75% (inactive)	45.8% (inactive)	10.3% (inactive)
O=C1c2[nH]c3ccccc3c2CN1CCc1ccccc1	-2.4% (inactive)	-15.9% (inactive)	4.7% (inactive)	-14.5% (inactive)	-4.45% (inactive)	-5.1% (inactive)
[Cl][Sn]1([Cl])[CH2]CCCCCCCCCC[CH2][Sn]([Cl])([Cl])[CH2]CCCCCCCCCC[CH2]1	-12.9% (inactive)	1.2% (inactive)	9.65% (inactive)	-12.7% (inactive)	-13.6% (inactive)	-25.5% (inactive)
CCCCN(CCCC)/C(=C/C(=O)OC)C(=O)OC	20.1% (inactive)	8.55% (inactive)	10.1% (inactive)	14.2% (inactive)	26.9% (inactive)	13.6% (inactive)
